Hits are enriched below; roughly 19% of the tested compounds scored in any of these assays.
KB-3-1 tox = qHTS assay for MDR1-selective chemotherapeutics: Primary screen using the parental adenocarcinoma cell KB-3-1; KB-3-1 viability, CellTiter-Glo ATP luminescence, 72 h; Potency, µM (series often up to 46.1 µM), hits mostly cytotoxic; actives 1.4% (n = 400,000); also: nearly all actives have a fitted effect of over 60% in size
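72 h, 37 °C compound treatment of KB-3-1 parental cells; CellTiter-Glo added, 10 min, luminescence read. Data corrected against DMSO-only plates and normalized before curve fitting.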
KB-V1 cytotox = qHTS assay for MDR1-selective chemotherapeutics: Primary screen using the drug-selected MDR subline cells KB-V1; KB-V1 MDR cells viability, CellTiter-Glo, 72 h; Potency, µM (series often up to 46.1 µM), most hits filed as cytotoxic; actives 3.4% (n = 400,000); also: nearly all actives have a fitted effect of over 60% in size
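KB-V1 MDR subline cells in DMEM (phenol-red free, 10% FBS) exposed to compounds in qHTS concentration series for 72 h at 37 degrees C. Viability read by CellTiter-Glo luminescence; concentration-effect curves fitted after normalization and correction.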
TDP1 cell CPT = qHTS for Inhibitors of human tyrosyl-DNA phosphodiesterase 1 (TDP1): qHTS in cells in presence of CPT; chicken DT40 Tdp1-/-;hTDP1 cells + 20 nM CPT, ATP luminescence, 48 h; Potency, µM (doses to about 46.2 µM), for the others: top-dose activity change, negative = growth inhibition, most hits filed as inhibitors; actives 12% (n = 420,000); also: nearly all actives have a fitted effect of over 55% in size
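Chicken DT40 Tdp1-/- cells complemented with human TDP1, 400 cells/well, exposed to compounds plus 20 nM camptothecin for at least 48 h at 37 C; viability read as ATP content by CellTiter-Glo luminescence.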
DT40 TDP1 no CPT = qHTS for Inhibitors of human tyrosyl-DNA phosphodiesterase 1 (TDP1): qHTS in cells in absence of CPT; DT40 Tdp1-/- hTDP1 cells, no CPT, ATP luminescence, 48 h; Potency, µM (titrated, usually from 46.2 µM), inactives show top-dose activity change, negative = growth inhibition, usual class: inhibitors; actives 15% (n = 420,000); also: nearly all actives have a fitted effect of over 55% in size
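Luminescent ATP content (CellTiter-Glo) served as the growth readout. Knockout chicken DT40 cells expressing human TDP1 were exposed to compounds without camptothecin for a minimum 48 hr at 37 °C.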
HT1080-NT tox = qHTS for induction of synthetic lethality in tumor cells producing 2HG: qHTS for the HT-1080-NT fibrosarcoma cell line; HT-1080-NT fibrosarcoma viability, CellTiter-Glo ATP luminescence, 48 h; Potency, µM (highest dose often 46.1 µM), for inactives: at the highest dose activity, negative = less viability, actives largely listed as cytotoxic; actives 1.6% (n = 360,000); AID 686970, 2013;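 also: NT is the 2HG producing partner of a matched IDH1 knockdown line; 0% = DMSO-treated cells and -100% = media-only wells without cells; nearly all actives have a fitted effect of over 55% in size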
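Viability of the 2HG-overproducing fibrosarcoma line after 48 hours of compound exposure at 37 degrees C was determined by luminescence with CellTiter-Glo, and concentration-effect curves were then fitted and categorized.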
HT1080 IDH1KD tx = qHTS for induction of synthetic lethality in tumor cells producing 2HG: qHTS for the HT-1080-IDH1KD cell line; actives 2% (n = 360,000); Potency, µM (titrated, usually from 46.1 µM), for the others: top-dose activity, negative = toxicity, most hits filed as cytotoxic; AID 686971, 2013; HT-1080 IDH1 knockdown viability, ATP luminescence, 48 h;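 also: 0% = DMSO wells and -100% = cell-free medium wells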
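Cytotoxicity counter-line: IDH1KD HT-1080, 48 h, CellTiter-Glo. Curves classed by r2, magnitude and activity.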
* = called active by the depositor; i = inactive; u = inconclusive; x = not tested or not shown; [ ] = another dose, or the depositor's remark. Calls follow the shape of the dose curve; as a rule, active = well fitted curve in the direction sought with a large enough effect; inconclusive = small, poorly fitted or top-dose-only effect, or another doubt; inactive = no such curve, though single readings can be large; an effect the other way counts as inactive or inconclusive. Unless noted, % is scaled to controls: 0 for no effect and ±100 for the full control effect; potency is read from the fitted curve at half-maximal effect.

SMILES	KB-3-1 tox	KB-V1 cytotox	TDP1 cell CPT	DT40 TDP1 no CPT	HT1080-NT tox	HT1080 IDH1KD tx
O=C(NCC(c1cccnc1)N1CCc2ccccc21)c1ccccc1Br (centres undefined)	i	i	u	u	x	x
COc1nnc(-c2ccc(N3CCCCC3)c(NC(=O)c3ccccc3Cl)c2)c2ccccc12	x	x	6.5µM*	6.5µM*	x	x
COc1ccc(Nc2ncnc3c2cnn3-c2ccc(C)cc2)cc1Cl	i	i	u	23µM*	x	x
C[C@@H](NCCCc1cccc(C(F)(F)F)c1)c1cccc2ccccc12	u	u	9.4µM*	8.4µM*	x	x
CC(=O)Nc1nonc1-c1nnc(SCC(=O)Nc2ccc(F)cc2F)n1-c1ccccc1	i	i	u	u	x	x
CCS(=O)(=O)N1CC(=O)N(c2ccc(C)c(C)c2)C(C)(C(=O)NC2CCCCC2)C1 (centres undefined)	i	i	-21%	-4%	x	x
OCc1ccccc1-c1ccc2nncn2c1	i	i	7%	0%	u	5%
CC(=O)Oc1cc(C(=O)OCC(=O)N2CCc3ccccc3C2)cc(OC(C)=O)c1OC(C)=O	i	i	4.1µM*	5.2µM*	-4%	-30%
Cc1cccn2c(=O)c3cc(C(=O)NCC4CCCO4)c(=N)n(CCc4ccccc4)c3nc12 (centres undefined)	i	i	16µM*	-83%	7%	1%
Cn1c2ccccc2c(=O)c2cc(C#Cc3ccccn3)ccc21	i	i	-18%	u	15%	10%
COc1ccc(OCC(=O)N2CCN(c3nnc(-c4ccccc4)c4ccccc34)CC2)cc1	23µM*	2.6µM*	16µM*	18µM*	-26%	-4%
CC1CCN(CC(O)COc2ccc(OCC(O)CN3CCC(C)CC3)cc2)CC1 (centres undefined)	i	i	u	u	0%	5%
COc1ccc(-c2nc(SCCOc3cc(C)ccc3C(C)C)n3[nH]c(=O)cc3n2)cc1	i	i	u	18µM*	x	x
Cc1c(C)n(Cc2ccccc2)c2ccc(C(=O)N3CCN(c4ccccc4)CC3)cc12	i	i	u	u	x	x
CSc1cccc(NS(=O)(=O)c2ccc3c(c2)oc(=O)n3C)c1	u	i	23µM*	u	-2%	-22%
O=C(O)/C=C/c1cn(-c2ccccc2)nc1-c1ccc2c(c1)OCCO2	i	i	-13%	u	-6%	-10%
COc1ccc2nc(NC3=NC(c4ccccc4)CC(=O)N3)nc(C)c2c1 (centres undefined)	i	i	u	13µM*	u	18µM*
c1ccc(-c2ccc(Oc3cc(N4CCOCC4)nc(-c4ccccc4)n3)cc2)cc1	i	i	u	u	0%[9.24 µM]	-23%
CSc1ccc(-c2nc(CSCC(=O)NCCCN3CCCC3=O)c(C)o2)cc1	i	i	-25%	-1%	-5%	-6%
CCc1nnc2c(Nc3ccc(Br)c(C)c3)nc3ccccc3n12	i	i	-15%	-6%	x	x
Cn1c(-c2ccc3c(c2)OCO3)cc(=O)c2ccccc21	i	i	-23%	-11%	-5%	0%
